In the library only some 6.8% were active in any assay of this set; here they are far more common.
MK inhibit – inhibitors of Streptococcus pneumoniae mevalonate kinase. purified MK, PK/LDH-coupled NADH absorbance 340 nm. inhibition, % at 10 µM. actives 0.48% (n = 65,000);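 active = ranked among the strongest by inhibition in the single 10 µM screen, a fixed top-ranked set picked for dose follow-up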
NADH enzymes – inhibitors of enzymes used to reach an NAD/NADH endpoint; coupled PK/LDH NADH assays, four targets; IC50, µM (titrated, usually from 10 µM), for inactives: top-dose inhibition; actives 0.02% (n = 65,000); AID 774;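 active = single-dose screening hits from any of four coupled enzyme assays that gave an IC50 when retested across doses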;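 also: the DPM-DC format reads NADH fluorescence rather than 340 nm absorbance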
Autofluor 339 – intrinsic fluorescence of library compounds, ex339/em460 – biochemical, MLSMR library, data from DPM-DC assay, artefact control, profiling panel. compound autofluorescence, ex339/em460 nm, NADH buffer; hits give high values; 1 = no-compound wells, NADH background. actives 5.5% (n = 65,000). fluorescence fold increase at 10 µM;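 active = at 10 µM, mean starting fluorescence two-fold or more over control wells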;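 also: signal is the first read of a kinetic run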
Abs 340nm – absorbance at 340 nm | compound absorbance at 340 nm, fold over control | fold change at 10 µM | 65,000 tested, under 10 active;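 active = at 10 µM dose, initial 340 nm absorbance at least 2 fold that of control wells; inactive = change under 2 fold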;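 also: initial absorbance extrapolated from kinetic A340 decline of NADH oxidation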
DPM-DC inhibit – S. pneumoniae DPM-DC inhibition; calls only at 10 µM; purified DPM-DC, PK/LDH coupled NADH fluorescence; actives 0.49% (n = 65,000); AID 556;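 active = the 320 compounds with the highest percent inhibition in the single-dose primary screen, excluding strongly autofluorescent ones, cut at about 32% in these data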;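 also: kinetic rate of NADH fluorescence loss reporting ADP formed by the decarboxylase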
Spn PMK inh – blocks S. pneumoniae phosphomevalonate kinase; AID 539; actives 0.49% (n = 65,000); purified PMK, PK/LDH-coupled NADH absorbance 340 nm; inhibition, % at 10 µM;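 active = top-ranked compounds by inhibition in the single 10 µM screen, taking a fixed number of the strongest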;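 also: 0% = full reaction with DMSO carrier and 100% = background rate without enzyme reaction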
An asterisk follows results filed as active; i = inactive; x = no result shown; + = active, no number.

SMILES	MK inhibit	NADH enzymes	Autofluor 339	Abs 340nm	DPM-DC inhibit	Spn PMK inh
O=C(NCc1ccccc1)NC1CC2CCC(C1)N2Cc1ccco1 (stereo not given)	2	4%	0.96	1.1	i	10
CCc1cc(=O)oc2cc3oc(C)c(C)c3cc12	6	9%	1.7	0.98	i	15
Cc1c(S(=O)(=O)Nc2cccc(Cl)c2)c(=O)n(C)c(=O)n1C	55*	18%	0.99	1.1	i	0
CCC(=O)Nc1c(C#N)c2nc3ccccc3nc2n1-c1ccc(C)cc1	12	10%	3.7*	1.1	x	8
c1ccn2c(SCc3ccc4c(c3)OCO4)nnc2c1	48*	21%	0.96	1	i	12
CCOc1nc(-c2ccc(OC)cc2)ccc1-c1noc(-c2cccnc2)n1	10	10%	1.9	1	i	9
O=C(NCC1CCC(C(=O)O)CC1)c1cccnc1 (stereo not given)	5	4%	1	1	i	6
Cn1cccc1C(=S)N=P(C1CCCCC1)(N1CCOCC1)N1CCOCC1	13	9%	1.1	1.1	i	14
COc1ccccc1N1CCN(C2CCN(C(=O)c3cccs3)CC2)CC1	56*	19%	1	1	i	2
O=C(c1c[nH]c2ccc(S(=O)(=O)N3CCOCC3)cc2c1=O)N1CCCC1	4	3%	4.2*	1.1	x	1
Cn1c(=O)c2c3c(sc2n2c(SCC(=O)c4ccc(Cl)cc4)nnc12)COC(C)(C)C3	0	2%	1	0.97	i	10
CCOC(=O)C1Cc2cc3c(cc2C1=O)CC(C(=O)OCC)C3=O (stereo not given)	0	1%	3.7*	1.1	x	2
CC1=C(C(=O)Nc2ccccc2Cl)C(c2ccc(N(C)C)cc2)NC(=O)N1 (stereo not given)	0	1%	1.1	1.1	i	2
COc1ccccc1-c1nc(C#N)c(N2CCC(Cc3ccccc3)CC2)o1	12	12%	3.9*	1	x	11
CCOC(=O)c1c(C)c(C(=O)N2CCCCCC2)c(C)n1CC	7	3%	1.1	0.98	i	3
O=C(O)C1C2C=CC(O2)C1C(=O)NC1CCCc2ccccc21 (stereo not given)	10	6%	1.1	1	i	7
CCOC(=O)C1CCN(Cc2cn[nH]c2-c2ccc(C)cc2)CC1	3	4%	1.1	1	i	8
CN1CCN(CCCNC(=O)c2ccc3c(c2)N(Cc2ccccc2)CCS3)CC1	0	8%	2.1*	1.1	x	16
COc1ccc(CCN(Cc2cc3cc4c(cc3[nH]c2=O)OCO4)C(C)=O)cc1OC	10	16%	2.7*	1.1	i	13
Cc1ccc2nc3c(cc(C#N)c(=O)n3CCN3CCOCC3)c(=O)n2c1	7	9%	3*	1	i	1
CSc1ccccc1NC(=O)COc1ccc(S(=O)(=O)N2CCCC2)cc1	1	1%	1.1	1	i	3
Cn1nnnc1Sc1ncnc2scc(-c3ccc(F)cc3)c12	5	11%	1.1	0.96	i	29*
COC(=O)c1ccccc1NS(=O)(=O)c1ccc2c3c(cccc13)C(=O)N2	6	16%	2.8*	1	i	15
CC(C)CCNC(=O)C(c1ccco1)N(Cc1ccccc1)C(=O)c1snc(C(N)=O)c1N (stereo not given)	13	15%	1.9	1	i	15
Cc1ccc(OCC(=O)N2CCN(C(=O)CCC3CCCC3)CC2)cc1	6	10%	1	0.99	i	9
SMILES	MK inhibit	NADH enzymes	Autofluor 339	Abs 340nm	DPM-DC inhibit	Spn PMK inh
COCC(C)n1c(COc2ccccc2F)nnc1SCc1c(C)noc1C (stereo not given)	3	11%	1	1	i	29*
CC1Cc2ccccc2C(=O)N1 (stereo not given)	10	8%	1.1	1	i	11
O=S(=O)(Cc1ccccc1)N1CCC(c2nc(-c3cccs3)no2)CC1	5	14%	3.1*	1	i	13
c1ccc(N2CCOCC2)c(Nc2nc3ccccc3n3cnnc23)c1	0	4%	1.2	1.1	i	8
Cc1cc(C)c(C#N)c(N2CCCC2)n1	15	10%	3.6*	1.1	x	4
Nc1c(C(=O)NC2CCCC2)sc2nc(-c3cccs3)ccc12	5	17%	2.8*	1.1	+	5
CC(C)OCCCn1c(=S)[nH]c2cc3c(cc2c1=O)OCO3	6	5%	1	1.1	i	9
CN(CC(=O)N1CCc2ccccc21)S(=O)(=O)c1cccc2cccnc12	7	5%	1.1	1	i	9
O=C(NCCN1CCOCC1)c1ccc2c(c1)N(Cc1ccccc1)CCS2	9	9%	2*	1	x	8
CCCC1C2CN(C(C)C)CC=C2C(C#N)=C(N)C1(C#N)C#N (stereo not given)	8	13%	4*	1	i	6
Cc1cc(C)n(-c2nc3ccccc3n3cnnc23)n1	11	8%	1.1	1.1	i	12
CCOc1ncccc1C(=O)OCC(=O)NCCc1ccc(OC)cc1	0	2%	1	1	i	5
Cc1ccc(CSC2=NCCN2C(=O)C2CC2)cc1	3	3%	1.1	1	i	12
c1ccc(-c2cc3c(-n4cccc4)ncnc3o2)cc1	1	2%	3.2*	1.1	i	5
CCN(CCCNC(=O)C1CCN(S(=O)(=O)c2cnc[nH]2)CC1)c1cccc(C)c1	9	11%	1	0.97	i	23
COCCNC(=O)c1cc2c(=O)n3cccc(C)c3nc2n1C	4	4%	2.1*	1.1	x	4
COc1ccc2nc(NC(=O)c3ccc(-n4nc(C)cc4C)cc3)sc2c1	4	11%	5.1*	1	x	18
CCN(CC)S(=O)(=O)c1ccc(NC(=O)c2cccc3c2C(=O)N(CCOC)C3)cc1	10	9%	1.3	0.98	+	18
Cc1noc(C)c1CSc1nnc(-c2ccncc2)n1-c1cccc(Cl)c1C	0	2%	1	0.99	i	25*
CC(NC(=O)CSc1ncccn1)c1ccccc1 (stereo not given)	7	3%	1	0.99	i	1
Clc1ccccc1OCCn1ccnc1	10	3%	1.1	1.1	i	0
Cc1nn(-c2ccccn2)c2c1-c1nc(N)ncc1CC2	0	4%	3.6*	1	x	7
O=C(NCCN1CCOCC1)c1cc(S(=O)(=O)NCCCN2CCCC2=O)ccc1Cl	0	6%	1.1	1	i	18
O=C(CN1CCC(O)(c2ccc3c(c2)OCO3)CC1)OC1CCCCC1	6	3%	1	0.97	i	13

Screens from PubChem.
